Only some compounds are listed: those with a hit (about 4% of all), similar ones and a draw of the others.
aDG glyco act: alpha-DG glycosylation activation; actives 0.22% (n = 360,000); AID 624168; activation, % at 10 µM; Pro5-aDG cells, alpha-DG glycosylation AlphaScreen (IIH6); 0% Pro5, 100% B10-LARGE cell signal;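 active means activation of at least 8% versus controls, or a plate z-score of at least 8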;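 further: Pro5 are CHO cells carrying HIG-tagged alpha-DG that lacks glycosylation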
ADAM10 inh: inhibits human ADAM10 | inhibition, % at 7 µM | actives 0.62% (n = 370,000) | recombinant ADAM10, EDANS/DABCYL FRET peptide cleavage, 3 h;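 active means inhibition above a per-campaign cutoff equal to the mean of compounds falling between control-based bounds plus 3 SD, cut at about 20% in these data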;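 further: 0% = DMSO wells while the 100% control is not disclosed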
FAS TE block: blocks the thioesterase domain of human fatty acid synthase | inhibition, % at 15 µM | P49327 | recombinant FAS-TE, OMFH fluorogenic substrate, fluorescence endpoint | actives 0.67% (n = 360,000);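 active means compounds whose normalised, plate-corrected inhibition of enzyme fluorescence in the single-dose primary screen is 50% or more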;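 further: 0% = DMSO with enzyme and 100% = substrate without enzyme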
ADAM17 inh: ADAM17 inhibition, QFRET primary screen. P78536. recombinant ADAM17, EDANS/DABCYL FRET peptide cleavage. inhibition, % at 6.95 µM. actives 0.83% (n = 370,000). AID 720648;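 active means inhibition above the mean of compounds lying between control limits plus 3 SD, set per campaign, cut at about 8.5% in these data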;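 further: 0% = DMSO-only wells as the low control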
NR3A LBD binder: NR3A (human) ligand-binding domain modulation; Tm shift relative to glycine control, % at 25 µM; actives 2.5% (n = 340,000); NR3A LBD differential scanning fluorimetry, Tm shift; 0% = protein alone, 100% = glycine-bound protein;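 active means melting temperature shift of at least 10% of the positive control shift, at one fixed dose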
ADAM10 confirm: human ADAM10 inhibition, confirmation | shares compounds with ADAM10 inh | ADAM10 QFRET peptide cleavage, EDANS fluorescence | inhibition, % at 6.95 µM | actives 1% (n = 2,100) | AID 743208;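 active means inhibition above about 20% chosen separately for each screening run, limit read from the data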;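 further: 0% = DMSO wells and 100% = marimastat wells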
ADAM17 counter: counter-screen for ADAM10 exosite inhibitors: inhibitors of human ADAM17; AID 743214; inhibition, % at 6.95 µM; actives 0.5% (n = 2,100); shares compounds with ADAM10 inh; ADAM17 QFRET peptide cleavage, EDANS fluorescence;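 active means mean triplicate inhibition above the solvent-only control wells' mean plus 3 SD, cut at about 12% in these data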;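 further: 0% = DMSO wells and 100% = marimastat wells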
* hit, by the source's call; / = no result given; ! = not confirmed by another sample.

SMILES	aDG glyco act	ADAM10 inh	FAS TE block	ADAM17 inh	NR3A LBD binder	ADAM10 confirm	ADAM17 counter
C[C@@H]1C(c2ccc(F)cc2)=NN(c2ccccc2)[C@H]1C(=O)N1CCOC1=O	0.1	-46.0	11.5	-12.0	-4.7	/	/
O=C(Nc1ccccc1)C1(c2ccccc2)CC1(Cl)Cl (stereo not given)	0.0	-8.1	3.8	-0.3	-2.8	/	/
C#CCN(C[C@@H]1[C@@H](OC(=O)NCc2ccc(OC)c(OC)c2)[C@@H](OC(=O)NCc2ccc(OC)c(OC)c2)Cn2c(=O)ccc(=O)n21)S(=O)(=O)c1ccc(C)cc1	0.1	16.8	-5.9	1.8	/	/	/
CCC(C)(C(=O)NC1CCCC1)N(CC1CCCO1)C(=O)CNC(=O)c1ccccc1 (stereo not given)	-0.1	3.3	-7.7	0.7	1.0	/	/
O=C(NCc1ccccc1)C1=C[C@H](c2ccccc2)C[C@H](OCc2ccc(CO)cc2)O1	-0.1	20.2*	8.4	8.2	-4.7	1.2	1.4
OCC1(Cc2ccccc2F)CCCN(CCc2ccccc2)C1 (stereo not given)	0.1	23.0*	-1.6	3.7	-0.8	1.2	1.6
O=C(CSc1nnc(COc2ccccc2)o1)NC1CC2CCC1C2 (stereo not given)	-0.4	-1.8	-3.1	-1.9	-0.6	/	/
O=C1c2cccc(OCc3ccc(F)cc3)c2CCN1Cc1ccccc1	0.8	19.9*	22.6	4.9	-0.2	4.3	1.8
COc1ccc(-c2c(C#N)c(SCc3c(C)noc3C)nc3c2C(=O)CC(C)(C)C3)cc1	-0.2	6.4	33.1	-2.2	0.4	/	/
Cc1ccc(S(=O)(=O)Nc2ccccc2-c2ccccc2NS(=O)(=O)c2ccc(C)cc2)cc1	0.4	21.4*	25.0	5.5	6.8	0.1	0.2
O=C(CC(Cc1ccccc1)C(=O)O)Nc1ccc(F)cc1 (stereo not given)	0.0	21.1*	-6.9	-0.2	-1.0	-0.1	-0.4
Cc1ccc(Cl)cc1NC(=O)COC(=O)c1ccc(CN2CCCC2=O)cc1	-0.2	4.4	-2.3	0.9	-0.1	/	/
Cc1ccc(S(=O)(=O)Nc2ccc(N=Nc3ccc(O)cc3)cc2)cc1	0.2	22.1*	25.0	2.1	14.0*	1.9	-0.2
Cc1[nH]c2ccccc2c1C(=O)c1c(N)[nH]c(C(=O)c2ccccc2)c1-c1ccc(Cl)cc1	/	20.6*	/	5.3	/	7.8	2.2
CC1CCN(CCCNC(=O)CN2CCN(Cc3ccc(Cl)cc3)C2=O)CC1	0.0	48.6*	-6.9	-1.5	-1.4	2.9	1.1
Cc1[nH]n(-c2ccc([N+](=O)[O-])cc2)c(=O)c1C=NCCN1CCN(C(=O)c2ccccc2)CC1	0.0	20.5*	13.7	8.2	-6.3	1.9	-0.6
CC(=O)NC1(C(F)(F)F)C(=O)Nc2c1c(=O)[nH]c(=O)n2Cc1ccco1 (stereo not given)	-0.2	-6.6	-8.3	-1.5	-0.3	/	/
CC1(C(=O)NS(=O)(=O)c2ccc(C#N)cc2)CCN1C(=O)C1CCCCC1 (stereo not given)	-0.2	-1.7	11.5	0.3	/	/	/
COc1ccccc1C(=O)NC(=S)Nc1cccc2cc(O)ccc12	-0.6	24.9*	14.1	5.7	8.8	9.1	2.6
Cc1[nH]c(N=Nc2ccccc2)nc1N=Nc1ccccc1	-0.2	20.7*	11.4	5.4	-22.2	0.1	0.6
COc1ccc(NC(=O)NNC(=O)CCC(=O)Nc2ccccc2Cl)cc1	0.0	0.3	-7.3	-2.9	3.8	/	/
CN(C)CCNC(=S)Nc1ccc(-c2nc3ccccc3[nH]2)cc1	0.8	-17.3	-2.8	-8.3	5.0	/	/
CCOC(=O)[C@H]1[C@H]2COc3ccc(Br)cc3[C@H]2N2C(=O)CN(Cc3ccc(C)cc3)C(=O)[C@@]12C	0.2	20.3*	14.2	4.6	0.2	1.3	0.8
Oc1ccc(-c2nccc(-c3ccc(Br)cc3)n2)cc1	0.4	20.4*	8.4	6.1	37.0*	5.5	1.7
CN(C)c1nc(N)nc(CSc2ncc(Cl)cc2Cl)n1	-0.1	4.5	-1.7	-3.3	0.3	/	/
SMILES	aDG glyco act	ADAM10 inh	FAS TE block	ADAM17 inh	NR3A LBD binder	ADAM10 confirm	ADAM17 counter
COc1cccc(NC(=S)NC(Cc2ccccc2)c2ccccc2)c1 (stereo not given)	0.1	20.5*	19.6	7.4	/	6.0	1.5
CNC1(C(N)=O)CCN(Cc2ccccc2)CC1	1.4	-5.9	-5.6	-4.3	2.0	/	/
CSc1nsc(SC)c1CO	-0.1	-2.1	-2.6	-3.0	0.4	/	/
COc1cc(/C=C2\SC(=S)N(C(Cc3ccccc3)C(=O)O)C2=O)ccc1O (stereo not given)	-0.2	-3.5	-1.5	-2.0	-0.8	/	/
O=C(N/C=N/OCc1ccc(Cl)cc1Cl)NOCc1ncc(C(F)(F)F)cc1Cl	0.1	20.2*	3.8	11.5*	0.1	10.6	2.9
CCc1ccc(CNC(=O)C(=O)NCC2CCCO2)cc1 (stereo not given)	0.0	1.0	-4.7	-2.2	1.4	/	/
O=C(CCN1CCN(c2ccccc2)CC1)NNC(=S)Nc1ccccc1Cl	1.1	20.7*	-2.6	15.0*	1.2	0.8	1.0
COc1cccc(N(CC(=O)Nc2cccnc2)S(C)(=O)=O)c1	-0.4	-0.6	-4.2	0.5	-0.3	/	/
COc1ccccc1-n1c(SCC(=O)NC2CCS(=O)(=O)C2)nc2cc([N+](=O)[O-])ccc21 (stereo not given)	0.1	9.7	10.5	0.6	0.1	/	/
COc1ccc(NC(=S)NC23CN4CN(CN(C4)C2)C3)cc1	-0.2	82.5*	-12.9	1.1	-2.7	1.4	-0.2
Cc1ccc(C)c(S(=O)(=O)N2CCN(C(=O)/C=C/c3ccco3)CC2)c1	-0.2	4.4	13.0	2.2	1.1	/	/
CC(Oc1ccc(Br)cc1)C(=O)Nc1cc(Cl)ccc1N1CCN(C)CC1 (stereo not given)	0.4	20.1*	19.2	5.0	0.9	1.2	0.0
CCC[C@H]1[C@@H](NC(=O)C2CCCCC2)CC[C@@]23CCCN2C(=O)CCC[C@@H]13	/	-6.9	/	-2.4	/	/	/
CC(C)(C)NC(=O)[C@@H]1C[C@@H]2CCCC[C@@H]2CN1C[C@@H](O)[C@H](Cc1ccccc1)NC(=O)[C@H](CC(N)=O)NC(=O)c1ccc2ccccc2n1	0.2	26.3*!	34.9	8.2	-9.3	1.9	-0.1
CC1CCCCN1C(=O)CSc1nnc2c(n1)[nH]c1ccccc12 (stereo not given)	-0.1	2.1	-4.1	0.0	1.1	/	/
O=C(O)c1ccccc1NS(=O)(=O)c1cccc2cccnc12	0.0	21.8*	-2.6	-0.3	-3.1	-1.2	-0.1
CCOC(=O)c1cc2oc(C)cc2n1CC(=O)OC1CCCCC1	-0.1	-3.9	19.6	0.7	3.0	/	/
CCc1c(C#N)c(SCCC(=O)Nc2cccc(OC)c2)nc2c1C(=O)CC(C)(C)C2	0.5	21.9*	24.0	6.8	0.6	7.5	1.3
Cc1ccc(-c2nc3sc(C(N)=O)c(N)c3c3c2CCCC3)cc1	0.1	-88.0	12.0	-34.5	-18.4	/	/
CC1(Cc2ccc(Cl)c(Cl)c2)C(=O)Nc2ccc(S(=O)(=O)NC3CCCCC3)cc21 (stereo not given)	-0.4	20.2*	39.5	7.7	/	12.9	3.4
